This is part of a sample that, as a whole, favours compounds with a hit. Of some 83,000 tested, about 20% had one in any assay.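 Treatment: one concentration, 48 hours, 96-well format. Scoring: percent growth, with anything below 10 considered active.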 Values without a mark were called inactive. Activity calls are given as the source filed them.

This assay relates to SF-268 CNS. Description: NCI-60 one-dose screen, 48 h (100 = growth as untreated, 0 = no growth, -100 = all killed). The note with it: 10 µM unless noted.
With `S=c1[nH]nc(CSc2ncnc3c2c(-c2ccccc2)cn3-c2ccc(Cl)cc2)o1`, the growth was 97.5%.

Regarding `COc1c(Cl)cc(Cl)cc1Cl`, the growth was 107%.

As for `COc1ccc(-c2nn(-c3ccccc3)cc2/C=C/C(=O)OCc2cn(-c3ccc(F)c(Cl)c3)nn2)cc1`, the growth is 77.4%.

As for `COc1ccc2c(c1)C(=O)/C(=C/c1cccc(OCC(=O)Nc3nc4c(s3)CCCC4)c1)O2`, the growth was -26.9% (active).

Turning to `CCN(CC)CC(C)Nc1ccc([N+](=O)[O-])c2sc3ccccc3c(=O)c12` (stereo unspecified), the growth is 27.3%.

With `Cc1nn(-c2ccccc2)c2nc(C)n(-c3ccc(Br)cc3)c(=O)c12`, the growth is 51.2%.

On to `OC(c1cc(-c2ccccc2)nc2ccc(Cl)cc12)C1CCCCN1` (stereo unspecified), for which the growth was 60.7%.

With `COc1ccc(S(=O)(=O)NCCNc2nccc(-c3c(-c4cccc([N+](=O)[O-])c4)nc4sccn34)n2)cc1`, the growth is 66.4%.

Take `COc1ccc(Cl)cc1Nc1nc(C(F)(F)F)ccc1C(=O)N/N=C/c1cccnc1`: the growth is 48.9%.

As to `COc1ccc(-c2nn(-c3ccccc3)cc2/C=C2\SC(=O)NC2=O)cc1`, the growth is 96.9%.

Turning to `Cc1ccc2c(c1)C(=O)c1c-2c(OCCCN(C)C)nc2ccccc12`, the growth is 30.8%.

For the compound `Cc1ccc(-c2nc(/C=N/Nc3cc(C)nc4ccc(Br)cc34)c(C)o2)cc1`, the growth was -59.4% (active).

On to `CCCCNP1(NCCCC)=NP(NCCCC)(NCCCC)=NP(NCCCC)(NCCCC)=NP(NCCCC)(NCCCC)=N1`, for which the growth was 25.8%.

As for `COc1ccc(-n2cc(-c3ccccc3)c3c(SCC(=O)N/N=C/c4ccc([N+](=O)[O-])cc4)ncnc32)cc1`, the growth is 98.5%.

On to `Nc1cccc(-c2nc3sccn3c2-c2ccnc(NCCCNS(=O)(=O)c3ccc(C(F)(F)F)cc3)n2)c1`, for which the growth was 14.6%.

On to `CCN(CC)CC(O)c1cc(-c2ccc(Cl)cc2)nc2c(C)c(Cl)ccc12` (stereo unspecified), for which the growth was -29.5% (active).

With `O=C1/C(=C/c2ccc(F)cc2)CN(C(=O)CCN2CCC(=NO)CC2)C/C1=C\c1ccc(F)cc1`, the growth was -23% (active).

For `CC(C)C1=C[C@@]23CC[C@@H]4[C@](C)(CCC[C@@]4(C)C(=O)OCC#CCN4CCCC4)[C@H]2C[C@@H]1[C@H]1C(=O)OC(=O)[C@H]13`, the growth was 93.1%.

As to `Cc1ccc2c(c1)C(=O)/C(=C/c1ccc(OCC(=O)c3ccccc3)cc1)O2`, the growth is 101%.

Turning to `Cc1ccc2c(c1)n([O-])c1cc(Cl)ccc1[n+]2=O`, the growth was 108%.

For `COc1ccccc1/C=C(/C(=O)c1ccccc1)c1ccccc1`, the growth is 97.8%.

In the case of `COc1nc2c(cc1S(=O)(=O)c1ccccc1)CCc1c-2cnn1-c1ccc(Cl)cc1`, the growth was 104%.

On to `CNc1cc2nc3cc(NC)c(C)cc3cc2cc1C`, for which the growth was 11.3%.

As to `Nc1c(C(=O)Nc2ccccc2)sc2nc3c(cc12)CN(CCc1ccccc1)CC3`, the growth is 93.2%.

As for `CC(C)[C@@H]1CC[C@]2(C(=O)NCCCCN=C(N)N)CC[C@]3(C)[C@H](CC[C@@H]4[C@@]5(C)CCC(=O)C(C)(C)[C@@H]5CC[C@]43C)[C@@H]12`, the growth was 54.8%.

For `CCOC(=O)c1cnc2ccc(Br)cc2c1Nc1cccc(S(=O)(=O)NC)c1`, the growth is 94.9%.

(Values after PubChem BioAssay (NCI).)
